According to the supplement of paper PMC10849652:
Of roughly 7,900 targets only a part is listed; those with a hit were picked by preference. About 0.6% of all pairs of compound and target were hits.

Legend:
Experiment in all cases: log2 fold change, soluble protein after heating vs DMSO (PISA); higher = thermal stabilisation; K562 cells, 10 uM, 30 min; active = over 0.2 and 3.5 SD of the protein, either way, in both replicates (recomputed)
ZC3H8 = ZC3H8 (UniProt Q8N5P1)
In short: (§1)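 For each measurement, 10 μM compound was applied for 30 min to K562 cells at 2×10^6 cells/mL. Aliquots were heated for 3 min across 48°C-58°C, pooled, and extracted in PBS with 0.5% NP-40 at 4°C; the supernatant after 21,000xg for 90 min was soluble protein. This was quantified by TMTpro 16plex LC-MS/MS with channel sums equalised, and thermal stability was reported relative to control samples from duplicates, on a log2 fold-change scale.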

ZC3HC1 = ZC3HC1 (UniProt Q86WB0)
ZC3HC1, sequence (Q86WB0 whole entry, looked up): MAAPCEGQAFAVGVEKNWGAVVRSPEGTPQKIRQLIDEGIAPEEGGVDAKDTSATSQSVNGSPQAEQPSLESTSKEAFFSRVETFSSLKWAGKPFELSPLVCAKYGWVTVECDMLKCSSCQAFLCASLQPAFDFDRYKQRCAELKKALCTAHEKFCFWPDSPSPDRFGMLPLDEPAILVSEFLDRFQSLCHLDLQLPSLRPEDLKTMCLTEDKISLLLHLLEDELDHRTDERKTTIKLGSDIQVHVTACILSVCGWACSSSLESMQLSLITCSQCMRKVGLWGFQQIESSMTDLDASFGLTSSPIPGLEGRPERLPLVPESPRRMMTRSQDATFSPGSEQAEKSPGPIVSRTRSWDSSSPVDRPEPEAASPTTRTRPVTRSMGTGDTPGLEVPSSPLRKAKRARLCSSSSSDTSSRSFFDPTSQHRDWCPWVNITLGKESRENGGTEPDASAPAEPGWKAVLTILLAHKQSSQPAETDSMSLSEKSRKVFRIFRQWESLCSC
In short: as §1

ZCCHC17 = ZCCHC17 (UniProt Q9NP64)
ZCCHC17, sequence (Q9NP64 whole entry, looked up): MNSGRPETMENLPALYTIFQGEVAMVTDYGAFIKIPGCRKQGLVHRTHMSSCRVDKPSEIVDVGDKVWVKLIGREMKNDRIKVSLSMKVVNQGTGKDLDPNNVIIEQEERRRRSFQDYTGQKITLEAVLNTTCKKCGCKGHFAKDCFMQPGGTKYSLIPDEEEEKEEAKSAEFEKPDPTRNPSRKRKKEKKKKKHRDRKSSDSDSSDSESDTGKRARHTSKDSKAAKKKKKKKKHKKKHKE
In short: as §1

ZCCHC9 = ZCCHC9 (UniProt Q8N567)
ZCCHC9, sequence (Q8N567 whole entry, looked up): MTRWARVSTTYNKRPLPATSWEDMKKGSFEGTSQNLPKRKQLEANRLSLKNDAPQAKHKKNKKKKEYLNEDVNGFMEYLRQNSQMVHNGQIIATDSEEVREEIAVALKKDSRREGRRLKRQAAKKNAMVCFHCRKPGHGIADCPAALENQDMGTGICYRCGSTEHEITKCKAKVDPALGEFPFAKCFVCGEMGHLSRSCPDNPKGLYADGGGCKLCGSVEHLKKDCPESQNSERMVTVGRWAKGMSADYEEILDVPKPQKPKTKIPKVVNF
In short: as §1

ZDHHC17 = ZDHHC17 (UniProt Q8IUH5)
ZDHHC17, sequence (Q8IUH5 whole entry, looked up): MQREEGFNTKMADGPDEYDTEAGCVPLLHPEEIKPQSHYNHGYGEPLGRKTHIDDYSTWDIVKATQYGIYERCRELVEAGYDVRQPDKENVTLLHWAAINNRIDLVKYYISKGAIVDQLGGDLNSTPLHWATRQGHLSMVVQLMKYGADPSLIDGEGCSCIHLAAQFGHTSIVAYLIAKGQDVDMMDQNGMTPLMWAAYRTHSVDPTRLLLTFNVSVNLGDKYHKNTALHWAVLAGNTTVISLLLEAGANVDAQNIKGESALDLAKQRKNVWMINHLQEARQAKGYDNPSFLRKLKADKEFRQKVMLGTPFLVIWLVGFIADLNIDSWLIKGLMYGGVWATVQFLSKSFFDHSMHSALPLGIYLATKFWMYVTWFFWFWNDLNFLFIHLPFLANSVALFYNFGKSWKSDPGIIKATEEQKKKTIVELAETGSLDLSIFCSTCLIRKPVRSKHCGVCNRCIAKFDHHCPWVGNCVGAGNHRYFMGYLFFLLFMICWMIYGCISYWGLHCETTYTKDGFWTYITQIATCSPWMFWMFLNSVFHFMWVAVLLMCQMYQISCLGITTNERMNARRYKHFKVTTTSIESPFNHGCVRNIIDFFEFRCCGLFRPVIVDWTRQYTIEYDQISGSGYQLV
In short: as §1

ZDHHC20 = ZDHHC20 (UniProt Q5W0Z9)
ZDHHC20, sequence (Q5W0Z9 whole entry, looked up): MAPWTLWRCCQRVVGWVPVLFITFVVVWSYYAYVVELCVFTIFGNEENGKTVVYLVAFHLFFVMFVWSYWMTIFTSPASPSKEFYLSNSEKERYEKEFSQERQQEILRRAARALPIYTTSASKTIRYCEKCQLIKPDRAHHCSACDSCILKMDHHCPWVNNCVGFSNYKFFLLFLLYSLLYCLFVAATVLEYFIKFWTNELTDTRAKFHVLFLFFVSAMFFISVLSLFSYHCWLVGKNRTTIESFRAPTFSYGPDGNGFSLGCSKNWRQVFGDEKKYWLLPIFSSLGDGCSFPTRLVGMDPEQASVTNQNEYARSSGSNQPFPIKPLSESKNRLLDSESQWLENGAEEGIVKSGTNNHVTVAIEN
In short: as §1

ZDHHC5 = ZDHHC5 (UniProt Q9C0B5)
ZDHHC5, sequence (Q9C0B5 whole entry, looked up): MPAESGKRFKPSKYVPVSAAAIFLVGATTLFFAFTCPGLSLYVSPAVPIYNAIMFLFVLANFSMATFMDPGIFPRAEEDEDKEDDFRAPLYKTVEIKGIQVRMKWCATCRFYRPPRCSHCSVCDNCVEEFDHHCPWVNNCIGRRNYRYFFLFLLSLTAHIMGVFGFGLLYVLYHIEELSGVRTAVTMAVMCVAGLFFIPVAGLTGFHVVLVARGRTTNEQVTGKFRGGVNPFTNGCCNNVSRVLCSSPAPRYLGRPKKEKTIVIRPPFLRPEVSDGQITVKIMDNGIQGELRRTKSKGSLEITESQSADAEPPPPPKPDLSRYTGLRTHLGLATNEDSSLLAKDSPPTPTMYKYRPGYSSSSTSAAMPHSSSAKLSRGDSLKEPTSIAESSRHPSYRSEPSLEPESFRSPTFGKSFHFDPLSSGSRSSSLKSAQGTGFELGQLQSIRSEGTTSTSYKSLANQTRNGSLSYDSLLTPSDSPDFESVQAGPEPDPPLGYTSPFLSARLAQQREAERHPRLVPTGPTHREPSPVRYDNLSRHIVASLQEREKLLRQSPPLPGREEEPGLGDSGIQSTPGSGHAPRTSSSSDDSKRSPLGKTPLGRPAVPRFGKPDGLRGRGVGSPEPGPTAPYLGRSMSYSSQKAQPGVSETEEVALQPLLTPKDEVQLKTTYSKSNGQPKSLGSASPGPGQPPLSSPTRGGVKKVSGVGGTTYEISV
In short: as §1

ZDHHC7 isoform 2 = ZDHHC7 isoform 2 (UniProt Q9NXF8)
ZDHHC7 isoform 2, sequence (Q9NXF8 whole entry, looked up, canonical isoform): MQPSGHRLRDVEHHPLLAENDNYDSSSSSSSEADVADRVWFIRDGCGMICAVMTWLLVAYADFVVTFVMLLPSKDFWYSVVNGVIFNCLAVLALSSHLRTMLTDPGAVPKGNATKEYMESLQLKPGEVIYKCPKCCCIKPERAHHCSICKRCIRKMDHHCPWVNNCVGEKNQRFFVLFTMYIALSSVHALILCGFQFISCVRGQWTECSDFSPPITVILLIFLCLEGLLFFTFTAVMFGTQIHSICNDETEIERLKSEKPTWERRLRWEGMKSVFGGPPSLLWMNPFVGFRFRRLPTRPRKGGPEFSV
In short: as §1

ZDHHC6 = ZDHHC6 (UniProt Q9H6R6)
ZDHHC6, sequence (Q9H6R6 whole entry, looked up): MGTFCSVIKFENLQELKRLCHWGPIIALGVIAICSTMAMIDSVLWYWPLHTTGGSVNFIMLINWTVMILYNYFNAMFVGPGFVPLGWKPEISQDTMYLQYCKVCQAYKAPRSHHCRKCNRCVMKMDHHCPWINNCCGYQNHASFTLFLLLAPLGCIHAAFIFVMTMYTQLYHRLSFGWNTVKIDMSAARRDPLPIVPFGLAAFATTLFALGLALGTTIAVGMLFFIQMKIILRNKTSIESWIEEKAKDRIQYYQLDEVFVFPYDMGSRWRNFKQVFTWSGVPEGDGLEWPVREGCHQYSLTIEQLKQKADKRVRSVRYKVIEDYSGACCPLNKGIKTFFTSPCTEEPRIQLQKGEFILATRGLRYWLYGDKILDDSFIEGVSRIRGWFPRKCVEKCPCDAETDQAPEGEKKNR
In short: as §1

Measured: log2 fold change

ZC3H8, sequence (Q8N5P1 whole entry, looked up): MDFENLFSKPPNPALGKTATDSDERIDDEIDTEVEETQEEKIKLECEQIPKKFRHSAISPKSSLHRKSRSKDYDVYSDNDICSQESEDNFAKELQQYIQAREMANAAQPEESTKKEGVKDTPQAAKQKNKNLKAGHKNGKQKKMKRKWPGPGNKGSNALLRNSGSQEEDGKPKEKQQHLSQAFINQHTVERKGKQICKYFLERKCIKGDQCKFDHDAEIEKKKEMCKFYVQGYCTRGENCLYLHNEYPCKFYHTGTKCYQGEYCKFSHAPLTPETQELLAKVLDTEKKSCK

COC(=O)[C@H](CCSC)NC(=O)c1ccc(NC[C@@H](N)CS)cc1-c1ccccc1
inactive: ZC3H8 -0.009 | ZC3HC1 -0.093 | ZCCHC17 0.033 | ZCCHC9 0.081 | ZDHHC17 0.01 | ZDHHC20 0.028 | ZDHHC5 0.054 | ZDHHC7 isoform 2 0.019

Cc1ccc(NC(=O)c2cccc(C(C)(C)C#N)c2)cc1Nc1ccc2ncn(C)c(=O)c2c1
inactive: ZC3H8 -0.021 | ZC3HC1 0.011 | ZCCHC17 -0.065 | ZCCHC9 -0.227 | ZDHHC17 0.076 | ZDHHC20 -0.067 | ZDHHC5 0.048

Cc1cccc(CC(=O)N2CCc3c2ccc(-c2cn(C)c4ncnc(N)c24)c3F)n1
inactive: ZC3H8 0.026 | ZC3HC1 0.029 | ZCCHC9 -0.048 | ZDHHC17 -0.082 | ZDHHC20 0.021 | ZDHHC5 -0.067 | ZDHHC6 0.097 | ZDHHC7 isoform 2 -0.06

CCn1cc(-c2ccnc3[nH]c(-c4cccc(CN(C)C)c4)cc23)c(-c2ccc(NC(=O)N(C)C)cc2)n1
inactive: ZC3H8 0.092 | ZC3HC1 -0.125 | ZCCHC9 0.201 | ZDHHC17 -0.018 | ZDHHC20 -0.016 | ZDHHC5 -0.002 | ZDHHC6 -0.292 | ZDHHC7 isoform 2 -0.363

CNCc1ccc(-c2[nH]c3cc(F)cc4c3c2CCNC4=O)cc1 [rucaparib]
inactive: ZC3H8 0.19 | ZC3HC1 -0.047 | ZCCHC9 0.4 | ZDHHC17 -0.034 | ZDHHC20 0.115 | ZDHHC5 0.086 | ZDHHC6 0.176 | ZDHHC7 isoform 2 -0.067

NCC(=O)Nc1ccc(-n2nc(C(F)(F)F)cc2-c2ccc3c(ccc4ccccc43)c2)cc1
inactive: ZC3H8 0.036 | ZC3HC1 -0.076 | ZCCHC17 -0.137 | ZCCHC9 -0.013 | ZDHHC17 0.012 | ZDHHC20 0.093 | ZDHHC5 -0.005 | ZDHHC7 isoform 2 -0.056

CS(=O)(=O)N1CCN(Cc2cc3nc(-c4cccc5[nH]ncc45)nc(N4CCOCC4)c3s2)CC1 [pictilisib]
inactive: ZC3H8 -0.007 | ZC3HC1 -0.003 | ZCCHC9 -0.004 | ZDHHC17 0.021 | ZDHHC20 0.066 | ZDHHC5 0.047 | ZDHHC6 -0.044 | ZDHHC7 isoform 2 0.089

CC[C@@H]1C(=O)N(C)c2cnc(Nc3ccc(C(=O)NC4CCN(C)CC4)cc3OC)nc2N1C1CCCC1
inactive: ZC3H8 0.181 | ZC3HC1 -0.163 | ZCCHC9 0.246 | ZDHHC17 -0.009 | ZDHHC20 0.031 | ZDHHC5 0.035 | ZDHHC6 -0.114 | ZDHHC7 isoform 2 0.083

c1cc(OCCN2CCCCC2)cc(-c2n[nH]c3ccc(-c4nnc[nH]4)cc23)c1
inactive: ZC3H8 -0.104 | ZC3HC1 -0.046 | ZCCHC9 -0.067 | ZDHHC17 0.068 | ZDHHC20 0.053 | ZDHHC5 -0.076 | ZDHHC6 -0.005 | ZDHHC7 isoform 2 -0.191

Nc1ccccc1NC(=O)c1ccc(CNC(=O)OCc2cccnc2)cc1 [entinostat]
inactive: ZC3H8 -0.141 | ZC3HC1 0.1 | ZCCHC17 0.081 | ZCCHC9 -0.112 | ZDHHC17 -0.047 | ZDHHC20 0.045 | ZDHHC5 -0.034

CON(C)C(=O)N1N=C(c2cc(F)ccc2F)S[C@@]1(CCCN)c1ccccc1 [filanesib]
inactive: ZC3H8 0.191 | ZC3HC1 -0.042 | ZDHHC17 -0.219 | ZDHHC20 0.008 | ZDHHC5 0.048
active: ZCCHC17 0.565 | ZCCHC9 0.527

O=C(CCCCCCNC(=O)c1cnc(N(c2ccccc2)c2ccccc2Cl)nc1)NO [citarinostat]
inactive: ZC3H8 -0.059 | ZC3HC1 0.125 | ZCCHC9 -0.161 | ZDHHC17 -0.17 | ZDHHC20 -0.028 | ZDHHC5 -0.022 | ZDHHC6 0.149 | ZDHHC7 isoform 2 -0.037

NC(=O)Nc1cc(-c2cccc(F)c2)sc1C(=O)N[C@H]1CCCNC1
inactive: ZC3H8 0.025 | ZC3HC1 -0.016 | ZCCHC17 -0.064 | ZCCHC9 -0.11 | ZDHHC17 0.084 | ZDHHC20 -0.219 | ZDHHC5 -0.081

O=C(O)c1ccc2c(c1)nc(Nc1cccc(Cl)c1)c1ccncc12 [silmitasertib]
inactive: ZC3H8 0.035 | ZC3HC1 0.06 | ZCCHC9 0.095 | ZDHHC17 0.025 | ZDHHC20 0.08 | ZDHHC5 0.101

CN1CCN(c2nc(C3=C(c4c[nH]c5ccccc45)C(=O)NC3=O)c3ccccc3n2)CC1 [sotrastaurin]
inactive: ZC3H8 0.025 | ZC3HC1 -0.178 | ZCCHC17 -0.095 | ZCCHC9 0.243 | ZDHHC17 0.099 | ZDHHC20 0.015 | ZDHHC5 -0.069
